High-throughput results deposited in PubChem BioAssay by National Center for Advancing Translational Sciences (NCATS).
Hits are enriched below; roughly 12% of the tested compounds scored in any of these assays.
Sfp inh – blocks B. subtilis Sfp PPTase activity; Biochemical Sfp PPTase activity, qHTS; Potency, µM, without a hit: largest response in the series, negative = inhibition, actives largely listed as inhibitors; actives 3.5% (n = 310,000); AID 1490;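 also: the enzyme is Sfp with the accession as filed and its product quenches rhodamine fluorescence; 0% = enzyme reaction without inhibitor and -100% = no enzyme wells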
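Step 1, compound plus 15 nM Sfp-PPTase, 15 min, room temperature. Step 2, add rhodamine-CoA (5 uM) and BHQ-2-YbbR (12.5 uM). Step 3, read 525/598 nm fluorescence at 0 and 30 min.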
JMJD2A Tudor – JMJD2A Tudor domain (human) inhibition; Potency, µM (top dose mostly 114 µM), inactives show at the highest dose activity change, negative = inhibition, hits mostly inhibitors; O75164; actives 4.4% (n = 390,000); AlphaScreen JMJD2A-Tudor / H3K4me3 peptide binding; also: % is scaled to controls: 0 for no effect and ±100 for the full control effect; nearly all actives have a fitted effect of over 50% in size
HP1b binding inh – blocks HP1-beta chromodomain binding to methylated histone tails; actives 0.56% (n = 390,000); P83916; Potency, µM (highest dose often 114 µM), for the others: at the top dose activity change, negative = inhibition, actives largely listed as inhibitors; AID 540317; AlphaScreen HP1-beta / biotin-H3K9me3 peptide binding; also: nearly all actives have a fitted effect of over 70% in size
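Compound inhibition of the preformed complex between 50 nM HP1-beta and 50 nM biotinylated H3K9me3 peptide was read by AlphaScreen. Buffer was PBS pH 7.4 with 0.01% Tween-20. Incubations ran 30 min at room temperature, with 10 ug/mL donor/acceptor beads.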
BAZ2B inh – blocks human BAZ2B; Q9UIF8; AlphaScreen BAZ2B-H3K14Ac peptide displacement; Potency, µM (series often up to 114 µM), for the others: top-dose activity change, negative = inhibition, most hits filed as inhibitors; actives 4.4% (n = 360,000); AID 504333; also: % is scaled to controls: 0 for no effect and ±100 for the full control effect; nearly all actives have a fitted effect of over 60% in size
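Inhibition is scored as reduced AlphaScreen emission. The BAZ2B/b-H3(5-23)K14Ac complex (50 nM each) in PBS pH 7.4, 0.01% Tween-20 meets compound (up to 110 uM) for 30 min at RT before bead addition.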
G9a block – G9a (human) methyltransferase inhibition; Q96KQ7; G9a H3K9 monomethylation, AlphaScreen, 2 h; Potency, µM (top dose mostly 102 µM), without a hit: at the top dose activity, negative = inhibition, hits mostly inhibitors; actives 8.8% (n = 350,000); also: % is scaled to controls: 0 for no effect and ±100 for the full control effect; nearly all actives have a fitted effect of over 75% in size
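G9a (20 nM) preincubated 15 min RT with compounds, then 500 nM biotinylated H3K9 peptide and 20 uM SAM added; 2 h RT reaction. Monomethyl-H3K9 product detected by AlphaScreen with anti-H3K9me1 antibody, streptavidin donor and anti-rabbit IgG acceptor beads.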
* = called active by the depositor; ? = inconclusive; · = not tested or not shown; [ ] = remark or other dose. Calls follow the shape of the dose curve; as a rule, active = well fitted curve in the direction sought with a large enough effect; inconclusive = small, poorly fitted or top-dose-only effect, or another doubt; inactive = no such curve, though single readings can be large; an effect the other way counts as inactive or inconclusive. Potency is read from the fitted curve at half-maximal effect.

SMILES | Sfp inh | JMJD2A Tudor | HP1b binding inh | BAZ2B inh | G9a block
CCOC(=O)c1cc(-c2ccccc2)sc1NC(=O)CC | -20.9% | -31.9%[57.1 µM] | ? | 9.6% | 56.2µM*
CC(=O)C1=C(O)C(=O)N(c2ccc(Br)cc2)C1c1ccc(Br)cc1 (stereo not drawn) | -6.6% | -11.0% | 13.3% | ? | 50.1µM*
CC1CN(C(=O)CSc2nnc3c(Cl)cc(Cl)cn23)CC(C)O1 (stereo not drawn) | 11.9% | -1.7% | 35.1% | -3.4% | 79.4µM*
CCOc1ccc(NC(=O)COC(=O)c2ccc3ncsc3c2)cc1OCC | · | -23.4% | 10.8% | ? | 44.7µM*
c1ccc(C2=Nc3ccccc3NC(c3ccccc3)C2)cc1 (stereo not drawn) | -28.0% | 0.0% | 21.2% | 10.4% | 35.5µM*
CC(C)(C)OC(=O)N1CCN(C(=O)[C@H](Cc2ccc(O)cc2)n2cc(CCO)nn2)CC1 | 11.4% | -9.4% | 24.6% | -11.4% | 7.8%[12.7 µM]
O=C(O)c1ccc(/C=N/NC(=O)c2cc3c(ccc4ccccc43)o2)cc1 | -24.9% | ? | 30.5% | 70.8µM* | ?
O=C1c2ccccc2C(Nc2ccccc2)N1Cc1ccc2c(c1)OCO2 (stereo not drawn) | 1.8% | -29.4% | -4.8% | -30.9% | ?
Nc1ccc(N2CCCCC2)c2nonc12 | ? | 56.2µM* | ? | 25.1µM* | ·
O=C(CCS(=O)(=O)c1ccc(F)cc1)Nc1nc(-c2ccccn2)cs1 | -11.2% | 5.4% | 23.2% | ? | ?
Cc1ccc(OCC(=O)Nc2ccc(S(=O)(=O)N3CCCC3)cc2)cc1 | -3.7% | -4.1% | 24.4% | 0.5% | 79.4µM*
CNC(=S)N/N=C/c1c(C)cccc1Cl | 4.1% | -8.7% | 14.7% | -12.6% | 10.4%
O=C1NCCN/C1=C\C(=O)c1ccc(F)cc1 | -5.8% | -15.6% | 29.2% | -4.5% | 15.9%[12.7 µM]
COc1ccc(CN2CCNC(=O)C2CC(=O)NC2CCCCCC2)cc1C (stereo not drawn) | -7.1% | -23.4% | 23.5% | ? | ·
CCOC(=O)/C(=N\Nc1ccccc1Cl)N(C)C1CCCCC1 | -11.5% | -30.1% | 13.0% | -30.2% | 10µM*
CC(=O)Nc1ccc(CC(=O)O)cc1 | 14.4% | -4.1% | 45.9% | -19.1% | 16.2%[59 µM]
CN(c1ccc(C(=O)N2CCCCCC2)cc1)S(=O)(=O)c1ccccc1 | · | -2.3% | 47.3% | 5.3% | 3.7%[12.7 µM]
O=c1ccsc2ccccc12 | · | -0.7% | 14.4% | · | ·
CC(=O)C1=C(C)NC(=O)NC1c1ccc(OC2CCCC2)cc1 (stereo not drawn) | -9.0% | -7.9% | 23.4% | 6.7% | 5.1%[12.7 µM]
CCN(CC)c1ccc(/C=N/N2CCN(Cc3ccccc3)CC2)c(O)c1 | -3.7% | 14.1µM* | -77.0% | 12.6µM* | ?
Cc1cc(C)nc(N/N=C/c2ccccc2OCC(=O)O)n1 | 6.31µM* | 2.51µM* | 0.3% | 1.6% | -4.0%[2.33 µM]
O=C(Nc1nc(-c2ccncc2)cs1)c1ccco1 | -26.8% | -15.5% | 21.1% | -9.1% | 35.5µM*
COc1cc(-c2nnc3sc(Cc4ccccc4)nn23)cc(OC)c1OC | -15.3% | ? | ? | -30.0% | 35.5µM*
Cc1nn2c(C)c(C(=O)Nc3ccccc3)cnc2c1-c1ccccc1 | -0.4% | -27.0% | -15.0% | 5.2% | 19.8%
O=C(Cc1ccccc1)Nc1nnc(-c2ccco2)s1 | 5.7% | -16.8% | 17.1% | ? | -16.8%[12.7 µM]
CCCCC(=O)Nc1nc(-c2ccc(S(=O)(=O)N3CCOCC3)cc2)cs1 | 2.4% | -13.2% | 22.5% | -6.4% | -1.0%
Cc1ccc(-c2cn3c(n2)SCC3)cc1 | 4.8% | -27.3% | -22.7% | ? | -8.7%
COc1c(/C=N/NC(=O)[C@H]2C[C@@H]2c2ccccc2)c(CCN(C)C(C)=O)cc2c1OCO2 | 4.1% | -21.9% | 54.5% | -14.0% | -7.8%[59 µM]
Cc1c(NC(=O)c2ccc(-c3cccc([N+](=O)[O-])c3)o2)cccc1-c1nc2cc(Cl)ccc2o1 | · | -19.6% | 32.0% | -15.5% | -49.7%[59 µM]
Cc1ccc(N2C(=O)SC(Cc3ccccc3)C2=O)cc1 (stereo not drawn) | 22.4µM* | -15.9% | ? | -16.4% | 8.91µM*
